# Targets with a hit are over-represented here; the source holds about 8,800 in all. About 0.5% of all pairs of compound and target were hits. Unmarked numbers belong to inactive results.
# Compound: NCC(=O)Nc1ccc(-n2nc(C(F)(F)F)cc2-c2ccc3c(ccc4ccccc43)c2)cc1
# Assay: log2 fold change, soluble protein after heating vs DMSO (PISA); higher = thermal stabilisation; K562 lysate, 10 uM; active = over 0.2 and 3.5 SD of the protein, either way, in both replicates (recomputed)
# Procedure, shortened: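 K562 pellets were dounce-homogenised in PBS pH 7.4 with 1 mM MgCl2, and the crude extract at 1 mg/mL protein was treated with 10 μM compound for 30 min. Aliquots were heated for 3 min across 48°C-58°C, pooled, and brought to 0.5% NP-40 at 4°C; soluble protein was the supernatant after 21,000xg for 90 min. Soluble protein was quantified by TMTpro 16plex LC-MS/MS with channel sums equalised, and reported as log2 fold change in thermal stability against DMSO controls, with values from duplicates.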
# Chain of UniProt Q9UKI8 (Q9UKI8 whole entry, looked up): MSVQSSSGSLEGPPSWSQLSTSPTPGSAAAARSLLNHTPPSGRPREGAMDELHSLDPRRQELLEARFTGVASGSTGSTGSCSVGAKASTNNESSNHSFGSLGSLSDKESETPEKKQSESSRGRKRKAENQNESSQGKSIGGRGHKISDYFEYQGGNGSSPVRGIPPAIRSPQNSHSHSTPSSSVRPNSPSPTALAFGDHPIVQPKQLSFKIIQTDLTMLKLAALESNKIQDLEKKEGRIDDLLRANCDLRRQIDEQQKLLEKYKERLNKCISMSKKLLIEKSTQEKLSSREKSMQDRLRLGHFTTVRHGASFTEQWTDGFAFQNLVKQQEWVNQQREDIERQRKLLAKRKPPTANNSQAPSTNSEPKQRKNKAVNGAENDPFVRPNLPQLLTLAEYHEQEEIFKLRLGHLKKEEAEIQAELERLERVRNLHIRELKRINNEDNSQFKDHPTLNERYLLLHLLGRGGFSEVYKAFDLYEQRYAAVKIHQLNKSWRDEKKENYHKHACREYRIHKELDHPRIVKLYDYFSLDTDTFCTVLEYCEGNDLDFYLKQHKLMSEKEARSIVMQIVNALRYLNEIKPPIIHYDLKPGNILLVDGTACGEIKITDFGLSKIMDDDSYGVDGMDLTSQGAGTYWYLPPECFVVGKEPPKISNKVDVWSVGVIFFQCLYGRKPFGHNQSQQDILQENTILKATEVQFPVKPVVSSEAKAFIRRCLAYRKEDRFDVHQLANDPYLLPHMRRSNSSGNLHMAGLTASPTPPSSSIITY
# Chain of UniProt Q5R3I4 (Q5R3I4 whole entry, looked up): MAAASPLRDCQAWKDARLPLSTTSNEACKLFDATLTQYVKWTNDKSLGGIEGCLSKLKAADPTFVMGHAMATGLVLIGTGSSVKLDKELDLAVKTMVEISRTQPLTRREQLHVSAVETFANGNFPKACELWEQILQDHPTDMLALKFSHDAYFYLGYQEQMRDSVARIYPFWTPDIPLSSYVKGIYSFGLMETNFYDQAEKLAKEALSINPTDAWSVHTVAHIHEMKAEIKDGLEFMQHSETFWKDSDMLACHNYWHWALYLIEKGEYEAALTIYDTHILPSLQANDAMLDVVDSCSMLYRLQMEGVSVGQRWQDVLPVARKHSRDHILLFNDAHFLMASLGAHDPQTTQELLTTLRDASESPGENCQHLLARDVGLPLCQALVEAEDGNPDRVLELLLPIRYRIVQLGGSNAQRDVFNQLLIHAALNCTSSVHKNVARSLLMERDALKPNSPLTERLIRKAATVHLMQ
# Chain of UniProt A6NHL2 (A6NHL2 whole entry, looked up): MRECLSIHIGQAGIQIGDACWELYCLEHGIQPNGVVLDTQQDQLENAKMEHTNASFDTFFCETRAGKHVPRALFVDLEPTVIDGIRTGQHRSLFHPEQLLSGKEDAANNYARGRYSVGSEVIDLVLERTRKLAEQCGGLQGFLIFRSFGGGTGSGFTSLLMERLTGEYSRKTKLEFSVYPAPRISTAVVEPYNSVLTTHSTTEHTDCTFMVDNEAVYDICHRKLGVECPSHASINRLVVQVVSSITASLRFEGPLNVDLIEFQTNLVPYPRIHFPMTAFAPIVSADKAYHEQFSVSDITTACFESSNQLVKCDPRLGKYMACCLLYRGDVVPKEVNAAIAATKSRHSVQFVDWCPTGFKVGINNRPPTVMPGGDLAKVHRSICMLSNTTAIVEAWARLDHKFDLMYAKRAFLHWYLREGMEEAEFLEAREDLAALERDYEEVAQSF
# Chain of UniProt O75382 (O75382 whole entry, looked up): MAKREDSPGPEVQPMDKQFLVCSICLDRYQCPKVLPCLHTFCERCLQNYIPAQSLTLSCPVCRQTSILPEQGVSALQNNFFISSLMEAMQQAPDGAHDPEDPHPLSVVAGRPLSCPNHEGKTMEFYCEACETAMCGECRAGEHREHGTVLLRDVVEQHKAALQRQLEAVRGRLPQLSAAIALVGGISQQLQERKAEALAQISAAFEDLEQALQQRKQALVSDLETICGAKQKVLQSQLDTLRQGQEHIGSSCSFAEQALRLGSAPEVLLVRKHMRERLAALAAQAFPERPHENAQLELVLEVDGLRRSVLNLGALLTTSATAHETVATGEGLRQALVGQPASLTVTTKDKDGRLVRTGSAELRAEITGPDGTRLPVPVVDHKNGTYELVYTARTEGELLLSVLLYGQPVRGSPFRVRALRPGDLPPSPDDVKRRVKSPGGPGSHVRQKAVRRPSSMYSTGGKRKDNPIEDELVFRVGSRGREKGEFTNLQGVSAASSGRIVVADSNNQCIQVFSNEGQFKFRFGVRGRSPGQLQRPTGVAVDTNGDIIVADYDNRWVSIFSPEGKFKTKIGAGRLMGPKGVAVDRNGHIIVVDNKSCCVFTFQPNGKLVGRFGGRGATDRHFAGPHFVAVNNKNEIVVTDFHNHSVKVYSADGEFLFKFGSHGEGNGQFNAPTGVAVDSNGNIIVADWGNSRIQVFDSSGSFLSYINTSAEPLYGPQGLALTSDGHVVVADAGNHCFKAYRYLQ
# Chain of UniProt P10646 (P10646 whole entry, looked up): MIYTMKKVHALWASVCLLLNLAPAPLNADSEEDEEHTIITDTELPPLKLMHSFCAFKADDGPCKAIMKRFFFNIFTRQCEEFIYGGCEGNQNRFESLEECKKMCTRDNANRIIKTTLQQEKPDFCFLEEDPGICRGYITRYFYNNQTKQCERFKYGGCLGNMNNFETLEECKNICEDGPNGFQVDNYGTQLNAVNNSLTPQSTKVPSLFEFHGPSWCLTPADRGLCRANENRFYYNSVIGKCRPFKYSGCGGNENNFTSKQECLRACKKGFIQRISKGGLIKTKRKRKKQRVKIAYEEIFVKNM
# Chain of UniProt Q9NPG3 (Q9NPG3 whole entry, looked up): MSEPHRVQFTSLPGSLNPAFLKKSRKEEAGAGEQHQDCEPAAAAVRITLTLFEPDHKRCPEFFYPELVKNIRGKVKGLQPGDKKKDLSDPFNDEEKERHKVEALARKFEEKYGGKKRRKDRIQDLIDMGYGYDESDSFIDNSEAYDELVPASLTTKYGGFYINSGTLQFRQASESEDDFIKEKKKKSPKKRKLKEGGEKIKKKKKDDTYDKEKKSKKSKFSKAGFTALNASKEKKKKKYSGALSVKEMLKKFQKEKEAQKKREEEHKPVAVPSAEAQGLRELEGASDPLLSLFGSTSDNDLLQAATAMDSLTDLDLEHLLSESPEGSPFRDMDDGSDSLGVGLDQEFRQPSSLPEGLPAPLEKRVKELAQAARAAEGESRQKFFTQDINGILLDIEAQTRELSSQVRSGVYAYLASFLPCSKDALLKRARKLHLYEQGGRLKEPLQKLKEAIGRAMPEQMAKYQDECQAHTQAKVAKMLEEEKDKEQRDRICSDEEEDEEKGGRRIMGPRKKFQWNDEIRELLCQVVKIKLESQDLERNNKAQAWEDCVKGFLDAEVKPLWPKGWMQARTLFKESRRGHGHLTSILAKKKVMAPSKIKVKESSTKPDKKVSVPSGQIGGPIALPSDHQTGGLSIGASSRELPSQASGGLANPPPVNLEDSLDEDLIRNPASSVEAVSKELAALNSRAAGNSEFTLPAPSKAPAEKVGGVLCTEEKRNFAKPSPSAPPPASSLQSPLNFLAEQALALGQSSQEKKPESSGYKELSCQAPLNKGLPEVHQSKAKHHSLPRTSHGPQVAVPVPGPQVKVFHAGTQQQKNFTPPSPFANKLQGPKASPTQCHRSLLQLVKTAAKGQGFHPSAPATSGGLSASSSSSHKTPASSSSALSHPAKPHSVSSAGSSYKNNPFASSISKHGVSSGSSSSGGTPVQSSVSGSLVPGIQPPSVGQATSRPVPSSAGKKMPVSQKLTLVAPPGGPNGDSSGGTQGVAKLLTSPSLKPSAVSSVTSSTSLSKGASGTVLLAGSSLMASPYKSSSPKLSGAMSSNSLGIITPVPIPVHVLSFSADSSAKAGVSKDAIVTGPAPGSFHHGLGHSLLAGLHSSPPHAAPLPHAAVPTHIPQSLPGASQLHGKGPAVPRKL
# Chain of UniProt P42680 (P42680 whole entry, looked up): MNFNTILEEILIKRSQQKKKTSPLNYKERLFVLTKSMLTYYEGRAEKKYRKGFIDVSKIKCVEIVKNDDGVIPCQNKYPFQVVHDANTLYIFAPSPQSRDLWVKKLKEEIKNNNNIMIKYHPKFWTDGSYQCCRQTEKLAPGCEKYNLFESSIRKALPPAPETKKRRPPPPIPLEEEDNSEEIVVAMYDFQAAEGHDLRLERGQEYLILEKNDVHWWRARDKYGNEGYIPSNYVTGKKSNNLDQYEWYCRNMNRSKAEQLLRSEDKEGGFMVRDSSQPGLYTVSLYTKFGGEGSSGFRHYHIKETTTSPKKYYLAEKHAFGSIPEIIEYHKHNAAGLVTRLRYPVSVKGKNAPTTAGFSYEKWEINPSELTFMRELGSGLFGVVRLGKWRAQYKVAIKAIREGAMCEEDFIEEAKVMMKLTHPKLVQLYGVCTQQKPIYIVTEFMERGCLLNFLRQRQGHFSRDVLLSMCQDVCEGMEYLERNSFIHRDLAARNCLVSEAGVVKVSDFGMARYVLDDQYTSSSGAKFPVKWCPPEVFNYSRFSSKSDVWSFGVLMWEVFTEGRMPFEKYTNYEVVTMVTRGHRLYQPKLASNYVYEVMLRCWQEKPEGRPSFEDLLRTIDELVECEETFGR
# Chain of UniProt Q14CS0 (Q14CS0 whole entry, looked up): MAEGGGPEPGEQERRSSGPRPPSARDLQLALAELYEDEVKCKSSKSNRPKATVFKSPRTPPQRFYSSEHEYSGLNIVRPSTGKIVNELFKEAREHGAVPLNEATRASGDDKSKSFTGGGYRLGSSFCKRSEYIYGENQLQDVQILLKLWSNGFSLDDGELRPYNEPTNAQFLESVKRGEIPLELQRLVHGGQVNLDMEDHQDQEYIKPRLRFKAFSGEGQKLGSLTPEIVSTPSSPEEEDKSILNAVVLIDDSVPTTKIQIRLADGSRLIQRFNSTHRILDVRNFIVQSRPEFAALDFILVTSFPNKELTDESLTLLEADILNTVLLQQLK
# Chain of UniProt O14933 (O14933 whole entry, looked up): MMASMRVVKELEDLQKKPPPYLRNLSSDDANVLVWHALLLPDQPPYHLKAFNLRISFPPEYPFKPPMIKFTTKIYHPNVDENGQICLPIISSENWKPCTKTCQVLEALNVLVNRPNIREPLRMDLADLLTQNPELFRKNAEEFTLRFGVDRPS
row,Target,log2 fold change
1,TEC (UniProt P42680),-1.05 (active)
2,UBAP2L (UniProt F8W726),0.062
3,TRIM3 (UniProt O75382),-0.304
4,UBE2L6 (UniProt O14933),-0.071
5,TLK1 isoform 2 (UniProt Q9UKI8),0.001
6,UBN1 (UniProt Q9NPG3),0.048
7,TUBAL3 (UniProt A6NHL2),0.083
8,UBXN2B (UniProt Q14CS0),0.095
9,TMPO isoform 2 (UniProt P42167),-0.066
10,TFPI isoform 2 (UniProt P10646),0.184
11,UCP2 (UniProt P55851),-0.12
12,UBR4 isoform 4 (UniProt Q5T4S7),-0.145
13,TUBGCP5 (UniProt Q96RT8),-0.029
14,TSPAN3 (UniProt O60637),-0.124
15,THAP9 (UniProt Q9H5L6),0.207
16,TRAF7 (UniProt Q6Q0C0),0.052
17,TTC38 (UniProt Q5R3I4),0.017
18,TIMELESS (UniProt Q9UNS1),0

# — the supplement of paper PMC10849652
